PubChem BioAssay (NCATS)
Values joined by “and” are separate entries in the source; they are usually repeats but may differ in a detail not shown here. Equal values may be shown once.

What follows are molecules tested against Cytochrome P450 3A4 (Homo sapiens) (UniProt P08684) (assay: qHTS Assay for Activators of Cytochrome P450 3A4 (AID 885; also: nearly all actives have a fitted effect of over 65% in size)). Details: recombinant CYP3A4, Luciferin-PPXE luminescence, 60 min; series mostly up to 57.1 µM; activity change, positive = activation: at the top concentration; active = well fitted activation curve with a large enough effect; inconclusive = small, poorly fitted or top-dose-only effect; inactive = no such curve, though single readings can be large or run the other way.
Chain of Cytochrome P450 3A4 (Homo sapiens) (P08684 whole entry, looked up): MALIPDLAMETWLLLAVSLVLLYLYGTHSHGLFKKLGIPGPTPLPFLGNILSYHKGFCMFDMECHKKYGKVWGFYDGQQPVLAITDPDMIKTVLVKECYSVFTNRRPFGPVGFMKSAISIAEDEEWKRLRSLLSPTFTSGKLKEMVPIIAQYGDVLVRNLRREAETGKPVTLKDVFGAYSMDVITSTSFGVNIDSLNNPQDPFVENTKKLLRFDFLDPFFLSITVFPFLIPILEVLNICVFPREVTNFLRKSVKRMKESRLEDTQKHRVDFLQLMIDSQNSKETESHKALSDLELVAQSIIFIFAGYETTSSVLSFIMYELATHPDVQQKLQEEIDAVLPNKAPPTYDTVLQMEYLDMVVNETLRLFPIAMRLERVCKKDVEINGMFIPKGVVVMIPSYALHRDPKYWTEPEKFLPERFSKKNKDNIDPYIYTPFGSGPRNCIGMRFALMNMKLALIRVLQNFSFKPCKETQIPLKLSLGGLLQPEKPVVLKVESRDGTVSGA
In short: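 CYP3A4 activity: Luciferin-PPXE O-dealkylation, 25uM substrate, 200mM KPO4, RT throughout. Read-out is luciferase luminescence; higher values reflect activation.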

Activity change, positive = activation, inactive:
CCC1=C2CC[C@H]3C(=O)N(c4ccccc4)C(=O)[C@H]3[C@H]2[C@@]2(Cc3ccccc3)C(=NCC3CC3)OC(=O)N2C1=O -100%, Cn1c(N)c(C(=O)COC(=O)c2cc(C3CC3)nc3ccccc23)c(=O)n(C)c1=O -48.2%, COC(=O)c1ccc(C23CC4(C2)[C@H](CN(C)[C@@H]4c2ccccc2)C3c2ccc(C(F)(F)F)cc2)cc1 (stereo not given in full) -50.5%, COC(=O)c1ccc(CN2[C@@H]3C[C@@H](O)CC[C@@H]3C[C@H]2C(=O)OC)cc1 -59.2%, c1ccc(C2[C@H]3CN(CC4CCCCC4)[C@H](c4ccccc4)C34CC2(c2ccccc2)C4)cc1 (stereo not given in full) -41.7%, CC(C)[C@@H](OCc1ccccc1)[C@H](C)/C=N\O[C@@H](C)c1cn([C@H](CO)Cc2ccccc2)nn1 -36% [at 11.4 µM] and -44.1% [at 11.4 µM], COC(=O)[C@@H]1C[C@@H]2CC[C@@H](O)C[C@@H]2N1Cc1ccc(C(F)(F)F)cc1 -53%, CCC1=C2CC[C@H]3C(=O)NC(=O)[C@H]3[C@H]2[C@@]2(C)C(=O)N(CC3CC3)C(=O)N2C1=O -36.8%, CO[C@@H]1/C=C\CC(=O)N[C@@H](C)C(=O)OC[C@H](NS(=O)(=O)c2ccc(C)cc2)[C@H](C)/C=C\CC(=O)OC[C@H]1C -37.9% [at 11.4 µM], Cn1c(N)c(C(=O)COC(=O)c2ccnc3ccccc23)c(=O)n(C)c1=O -56.8%, Clc1ccc(C2[C@H]3CN(Cc4ccc(-c5ccccc5)cc4)[C@H](c4ccccc4)C34CC2(c2cccnc2)C4)cn1 (stereo not given in full) -52%, Cc1cc2c(nc1C)CCCN2C[C@H](C)O/N=C1/[C@H]2O[C@@H]2[C@@H](O)[C@H]2[C@H]1CCn1c(=O)n(-c3ccccc3)c(=O)n12 -35.6% [at 11.4 µM], COC(=O)C/C=C\[C@@H](C)[C@@H](/C=N\O[C@@H]1O[C@H](COC(C)=O)[C@H](OC(C)=O)[C@H](OC(C)=O)[C@H]1OC(C)=O)OC -32.3% [at 11.4 µM], CC(=O)OC[C@@H]1O[C@H](CCO/N=C(\C)CCN2CCCc3nc(C)c(C)cc32)C=C[C@@H]1OC(C)=O -42.6% [at 11.4 µM], COC(=O)[C@@H]1C[C@@]2(O)[C@H](O)[C@H](O)[C@H](O)C[C@H]2N1CC(c1ccccc1)c1ccccc1 -52.9%, C=CC[C@@H]1C=C[C@H](O/N=C(\C)CCN2CCCc3nc(C)c(C)cc32)[C@H](CO)O1 -70.1% [at 11.4 µM], CC(=O)OC[C@@H]1O[C@H](CCO/N=C(\C)CCN2CCc3nc(-c4ccccc4)c(-c4ccccc4)cc3C2)C=C[C@@H]1OC(C)=O -47.2% [at 11.4 µM], COC(=O)[C@@H]1C[C@@]2(O)[C@H](O)[C@H](O)[C@H](O)C[C@H]2N1Cc1ccc(C(F)(F)F)cc1 -51.1%, CC(=O)OC[C@@H]1O[C@@H](O/N=C2/C[C@@H](O)[C@@H](O)[C@@H]3[C@@H]4C(=O)N(Cc5ccc6c(c5)OCO6)C(=O)[C@H]4CC[C@@H]23)[C@H](OC(C)=O)[C@H](OC(C)=O)[C@@H]1OC(C)=O -36.6% [at 11.4 µM], O=C(O)c1sccc1S(=O)(=O)Nc1ccc(Cl)cc1 -30.3%
